# Screens (PubChem BioAssay)
# sPLA2-III inh = Blocks human group III sPLA2 activity; Q9NZ20; actives 0.56% (n = 370,000); QFRET BODIPY PC-A2 liposome hydrolysis, fluorescence; inhibition, % at 12.2 µM;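 active = inhibition above mean plus 3 SD of compounds lying within the high and low control bounds, cut at about 19% in these data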;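 also: 0% = median of test compound wells and 100% = no enzyme DMSO wells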
# Target sequence (Q9NZ20 whole entry, looked up): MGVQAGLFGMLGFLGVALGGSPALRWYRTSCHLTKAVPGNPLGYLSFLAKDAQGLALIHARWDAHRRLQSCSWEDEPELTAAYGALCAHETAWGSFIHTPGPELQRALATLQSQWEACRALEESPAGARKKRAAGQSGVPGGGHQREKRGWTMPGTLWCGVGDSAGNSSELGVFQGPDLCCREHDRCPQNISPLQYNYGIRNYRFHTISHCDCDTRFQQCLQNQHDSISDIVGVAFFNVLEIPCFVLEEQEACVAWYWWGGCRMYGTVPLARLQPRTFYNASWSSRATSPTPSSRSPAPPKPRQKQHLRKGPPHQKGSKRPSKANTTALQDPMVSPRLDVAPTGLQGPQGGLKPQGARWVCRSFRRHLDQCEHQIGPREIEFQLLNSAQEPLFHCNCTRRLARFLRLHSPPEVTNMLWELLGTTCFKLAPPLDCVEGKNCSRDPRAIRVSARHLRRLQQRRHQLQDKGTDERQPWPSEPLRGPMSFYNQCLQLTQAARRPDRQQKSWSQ
# rCAG binder = r(CAG) repeat RNA binding; AID 651821; actives 1.3% (n = 370,000); inhibition, % at 3 µM; TO-PRO-1 dye displacement fluorescence;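 active = inhibition above the plate cutoff, the mean of all test compounds on that plate plus 3 SD, cut at about 35% in these data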;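 also: 0% = DMSO alone and 100% = 100 µM mitoxantrone as full dye displacement; higher means more dye released from RNA so lower well fluorescence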
# MsrA act = activates bovine MsrA enzyme. activation, % at 10.6 µM. actives 0.3% (n = 360,000). AID 602163. purified bovine MsrA, absorbance read-out; in the data active = activation above about 7.5%;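 also: 0% = vehicle and 100% = reference activator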
# MsrA inh = inhibitors of bovine MsrA; purified bovine MsrA, absorbance read-out; inhibition, % at 15.5 µM; actives 0.75% (n = 360,000); AID 651718; in the data active = inhibition above about 4.5%;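 also: 0% = vehicle wells with enzyme and 100% = reference inhibitor wells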
# PG9 binder = small molecules binding HIV-1 gp120 antibody PG9; TR-FRET gp120-PG9 antibody binding; inhibition, % at 6.7 µM; actives 0.43% (n = 360,000); in the data active = inhibition above about 8.5%
# sPLA2 confirm = human GIII-sPLA2 inhibition, confirmation. actives 34% (n = 2,000). inhibition, % at 12.2 µM. recombinant hGIII-sPLA2, BODIPY PC-A2 QFRET fluorescence. shares compounds with sPLA2-III inh;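 active = mean inhibition across triplicates above the hit cutoff set in the earlier primary screen, cut at about 19% in these data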;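 also: 0% = enzyme with DMSO and 100% = DMSO wells lacking enzyme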
# 535nm interf = counter-screen for HGIII-sPLA2 inhibitors: 535nm fluorescence interference | AID 743282 | BODIPY FL product fluorescence interference, QFRET | shares compounds with sPLA2-III inh | actives 8.5% (n = 2,000) | inhibition, % at 12.2 µM;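 active = average inhibition above the solvent-only control mean plus 3 SD, cut at about 6% in these data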;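 also: 0% = DMSO with substrate plus product and 100% = DMSO with substrate alone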
# 535nm interf DR = counter-screen for HGIII-sPLA2 inhibitors: 535nm fluorescence interference, dose response. shares compounds with sPLA2-III inh. BODIPY FL product fluorescence interference, cell-free. IC50, µM. 240 tested, under 10 active. AID 743455;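 active = IC50 at or below 10 µM; inactive = IC50 above 10 µM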
# The depositor's hits bear a star; . = no result given. Hits are enriched below; roughly 3.2% of the tested compounds scored in any of these assays.
SMILES,sPLA2-III inh,rCAG binder,MsrA act,MsrA inh,PG9 binder,sPLA2 confirm,535nm interf,others
CCOC(=O)[C@]12CCCCC/C=C\1N(Cc1ccc(OC)cc1)C(=O)[C@H]2CC(=O)NCC1CCCCC1,6,4,.,.,.,.,.,
CCOc1ccccc1NC(=O)C(OC(=O)c1ccccc1O)c1ccccc1 (stereo not given),22*,-2,3,0,-1,-18,-11,
COc1ccc(S[C@]2(C(=O)N3CCOCC3)CC(=O)N(c3ccsc3)[C@@H]2c2ccc(OC)cc2)cc1,-5,4,.,.,.,.,.,
O=C(N/N=C/c1cccc([N+](=O)[O-])c1)c1ccc2nc[nH]c2c1,-2,3,-2,1,-3,.,.,
CCCCCCCCNS(=O)(=O)/C=C/c1ccccc1CNC(=O)OC(C)(C)C,-15,2,.,.,.,.,.,
S=C(NCc1ccco1)NCC(c1ccco1)N1CCCCC1 (stereo not given),23*,0,-13,-1,0,27*,-9,
CCCN1C[C@@H](C)[C@@H](OC)CN(C)C(=O)c2ccc(NC(=O)c3cccc(F)c3)cc2OC[C@H]1C,20*,2,.,1,1,4,-11,
Cc1ccc(S(=O)(=O)NNC(=O)c2sc(=S)n(C)c2C)cc1,23*,5,-2,4,0,6,-2,
COc1ccc(C(=O)CCC(=O)Nc2cccc(Cl)c2)cc1,-14,4,-9,0,1,.,.,
C/C(=N/NC(=O)c1ccc2c(c1)OCCO2)c1ccc([N+](=O)[O-])cc1,23*,-2,-4,-1,0,-3,-8,
C=CCNC(=S)NNC(=O)c1cccn(Cc2ccc(Cl)c(Cl)c2)c1=O,25*,8,-1,1,-1,31*,-5,535nm interf DR=>122
O=S(=O)(c1ccc(NC(=S)NN=Cc2ccccc2O)cc1)N1CCCCC1,26*,28,-7,1,-1,33*,9.8*,
COc1cc(/C=C2\C(=O)NN(c3ccccc3)C2=O)ccc1OCC(N)=O,-5,2,.,0,-1,.,.,
CCOc1cc(NC(=S)NCc2ccccc2)c(OCC)cc1NC(=O)C(C)C,20*,-9,-3,0,-1,29*,-6,535nm interf DR=>122
O=C(CSc1nnc(-c2ccccn2)n1-c1ccccc1)Nc1ccc2c(c1)OCCO2,1,5,.,.,.,.,.,
O=C(Nc1ccc(F)cc1)Nc1c(-c2ccccc2)nc2ncccn12,12,7,.,.,.,.,.,
COC(=O)[C@]12C[C@H](CC(=O)N3CCOCC3)C(=O)N(CCC3=CCCCC3)C1=C[C@H](C1CCCC1)O[C@@H]2C,-4,1,.,.,.,.,.,
O=C(CSc1nnc(-c2ccccc2)n1-c1ccc(Cl)cc1)NNC(=S)Nc1ccccc1,26*,23,-2,0,1,39*,-7,535nm interf DR=>122
COC(=O)c1ccc(CCc2cc(O)c(Br)cc2O)cc1,30*,6,-4,0,-1,9,2,
COc1cc(CC(NC(C)=O)C(=O)NC2CCN(c3c(Cc4ccccc4)c(C)nc4ncnn34)CC2)cc(OC)c1 (stereo not given),22*,0,-2,0,-1,-2,-32,
NC(Cc1ccc(C(F)(F)F)cc1)c1csc(Nc2nncc3ccccc23)n1 (stereo not given),21*,7,-2,0,-1,2,-3,
OC[C@@H](O)[C@H](O)C(/C=N/Nc1ccccc1)=N\Nc1ccccc1,20*,4,0,2,-2,23*,3,
Oc1c(C(Nc2cccc(C(F)(F)F)c2)c2ccncc2)ccc2cccnc12 (stereo not given),-6,6,-4,-1,-2,.,.,
CCCOc1ccc(/C=N/Nc2ccccc2[N+](=O)[O-])c(O)c1,7,5,-4,0,-2,.,.,
CCCC1CCC2(CC1)CCC2OC(=S)Nc1cccc(Cl)c1 (stereo not given),10,.,.,.,.,.,.,
O=C(COC(=O)c1cccc(-n2cnnn2)c1)c1ccc(F)cc1,-3,2,-4,-2,-1,.,.,
CN(C(=O)C1CCN(c2cncnc2)CC1)C1CCCCC1,7,0,.,.,.,.,.,
